Screens deposited in PubChem BioAssay by National Center for Advancing Translational Sciences (NCATS).
IL1B secr inh: blocks inflammasome-driven IL-1 beta release; THP-1 LPS/ATP IL-1B secretion, AlphaLISA, 16 h; stronger effect = lower value; AID 743279; 360,000 compounds, 4.7% hits; activity change, % at 57.5 µM; in the data active = activity change below about -50%; inconclusive = mostly about -30% to -49%
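THP-1 cells pretreated 1 hr with compounds (up to 57.5 uM final), then stimulated with LPS (250 ng/mL final) plus ATP (1.25 mM final); secreted IL-1B measured by AlphaLISA after 16 hr, decreased signal indicating inhibition.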
DT40 TDP1 CPT: growth inhibition of DT40 Tdp1-/-;hTDP1 cells with camptothecin (screen for TDP1 inhibitors); chicken DT40 Tdp1-/-;hTDP1 cells + 20 nM CPT, ATP luminescence, 48 h; Potency, µM (top dose mostly 46.2 µM), most hits filed as inhibitors; 420,000 compounds, 12% hits; AID 686979; also: nearly all actives have a fitted effect of over 55% in size
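Chicken DT40 Tdp1-/- cells complemented with human TDP1, 400 cells/well, exposed to compounds plus 20 nM camptothecin for at least 48 h at 37 C; viability read as ATP content by CellTiter-Glo luminescence.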
HT1080-NT tox: kills 2HG-producing HT-1080-NT fibrosarcoma cells | HT-1080-NT fibrosarcoma viability, CellTiter-Glo ATP luminescence, 48 h | AID 686970 | Potency, µM (series often up to 46.1 µM), most hits filed as cytotoxic | 360,000 compounds, 1.6% hits;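 also: NT is the 2HG producing partner of a matched IDH1 knockdown line; nearly all actives have a fitted effect of over 55% in size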
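Compounds were tested in concentration-response format on HT-1080-NT cells for 48 hours at 37 degrees C. Cell viability came from CellTiter-Glo luminescence; curves were classified by r2, response magnitude and activity.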
HT1080 IDH1KD tx: toxicity to HT-1080 IDH1 knockdown cells (counter line) | HT-1080 IDH1 knockdown viability, ATP luminescence, 48 h | Potency, µM (series often up to 46.1 µM), usual class: cytotoxic | 360,000 compounds, 2% hits | AID 686971
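Luminescent ATP read-out (CellTiter-Glo, 10 min at room temperature) after 48 h compound exposure at 37 °C gave viability of IDH1-knockdown HT-1080 cells. Activity was normalised to DMSO and cell-free wells, then fitted as concentration-response curves.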
ELG1 DNA repair: blocks ELG1-dependent DNA repair in HEK293T cells. 330,000 compounds, 2.3% hits. Potency, µM (highest dose often 46.1 µM), hits mostly inhibitors. HEK293T ELG1-luciferase reporter, luminescence, 16 h; DNA damage induced by 5-fluorouridine. AID 504467; also: nearly all actives have a fitted effect of over 55% in size
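5-Fluorouridine DNA damage + compound/DMSO, 2,000 cells/well, 16 h, 37 °C/5% CO2. ONE-Glo, 30 min RT, luminescence. Readout = decrease in reporter signal.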
DT40 TDP1 no CPT: qHTS for Inhibitors of human tyrosyl-DNA phosphodiesterase 1 (TDP1): qHTS in cells in absence of CPT; DT40 Tdp1-/- hTDP1 cells, no CPT, ATP luminescence, 48 h; Potency, µM (series often up to 46.2 µM), actives largely listed as inhibitors; 420,000 compounds, 15% hits; AID 686978, 2013; also: nearly all actives have a fitted effect of over 55% in size
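Seeded 400 DT40-hTDP1 cells/well (vehicle DMSO, no 20 nM CPT); pinned compounds; ≥48 hr at 37 °C; CellTiter-Glo luminescence as viability measure.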
Numbers stand for hits; - = inactive; ? = inconclusive; . = no result shown; [ ] = dose if it differs, or a comment. An excerpt weighted towards active compounds, which were near 19% of everything screened. Unless noted, calls follow the shape of the dose curve; as a rule, active = well fitted curve in the direction sought with a large enough effect; inconclusive = small, poorly fitted or top-dose-only effect, or another doubt; inactive = no such curve, though single readings can be large; an effect the other way counts as inactive or inconclusive.

SMILES	IL1B secr inh	DT40 TDP1 CPT	HT1080-NT tox	HT1080 IDH1KD tx	ELG1 DNA repair	DT40 TDP1 no CPT
CC1CCCCC1NC(=O)CN1c2cccc3cccc(c23)S1(=O)=O (stereo not given)	-	?	-	-	-	?
CCc1nc2ccc(C(=O)N(CC)CCN(C)C)cn2c1N(C)Cc1cccs1	-	-	-	-	.	-
COc1cc2ccnc(Cc3cccc(OC)c3OC)c2cc1OC	-	?	-	-	-	13µM
CN1/C(=C/C=N/NC(=O)c2ccc([N+](=O)[O-])cc2)C(C)(C)c2ccccc21	-	?	-	-	?	-
CCc1cccc2c(C(=O)CN3C(=O)NC4(CCCCC4)C3=O)c[nH]c12	-	5.8µM	-	?	?	5.8µM
Cc1ccc2ccc[n+](Cc3ccccc3)c2c1	-	16.4µM	-	-	-	9.2µM
N#CCCN1CCN(C(=S)c2ccc(-c3ccc(Cl)cc3)o2)CC1	-	?	-	-	?	?
COc1ccc2oc(-c3ccccc3)c(C(=O)N3CCOCC3)c2c1	-	16µM	-	-[9.24 µM]	-	13µM
C=CCNC(=O)C(=O)Nc1ccc2c(c1)N(S(=O)(=O)c1cccs1)CCC2	-	?	-	?	?	23µM
CSCC[C@H](NC(=O)OC(C)(C)C)C(=O)N1CCC(C(=O)N[C@@H](Cc2c[nH]c3ccccc23)C(=O)O)CC1	-	-	-	-	-	-
CCN(C(=O)c1cc2cc3ccc(C)cc3nc2o1)c1ccc(OC)cc1	-52	-	?	-	-	?
N=C1/C(=C\c2ccc(-c3cc(Cl)cc(Cl)c3)o2)C(=O)N=C2SC=C(c3ccccc3)N12	-	?	-	-	-	?
Cc1ccc(NC(=O)C2CCCN(S(=O)(=O)c3ccc4[nH]c(=O)ccc4c3)C2)cc1Cl (stereo not given)	.	-	.	.	.	?
Cc1ccc(CN2C(=O)CSCC2(C)C(=O)NC(C)C)cc1 (stereo not given)	-	-	-	-	.	-
CCOc1ccc(CCNC(=O)CCc2cn(Cc3ccc(F)cc3)c3ccccc23)cc1	.	?	.	.	.	21µM
COc1cccc(NC(=O)C2=C(C)C(=O)OC23CCN(C(C)=O)CC3)c1	.	-	.	.	.	-
O=C(c1ccco1)N1CCN(C/C=C/c2ccccc2)CC1	-	-	-	-	-	?
CCN1C[C@@H]2[C@@H]3C(=O)N(Cc4ccccc4)C(=O)[C@@H]3[C@](Cc3ccccc3)(C1=O)N2C(=O)c1ccc(C(C)(C)C)cc1	-	16µM	-	-	.	18µM
O=C(NC(=S)N1CCN(C/C=C/c2ccccc2)CC1)c1ccco1	-	?	-	-	-	20.6µM
Cc1ccccc1NC(=O)Cc1nc(COC(=O)c2ncc(Cl)c(Cl)c2Cl)cs1	-88	?	-	-	.	?
O=C(OCc1cn([C@H]2CN(CC3CCCCC3)[C@@H](c3ccccc3)C[C@@H]2O)nn1)c1ccccc1	-	?	-	-	.	?
Cc1ccc(N=Nc2c(N)[nH]n3c(=O)cc(-c4ccccc4)nc23)cc1	-	?	-	-	-	14.6µM
COc1ccccc1C(=O)NC(=O)COC(=O)c1cnccn1	-	-	-	-	.	-
O=S(=O)(Nc1ccc2oc(-c3ccccc3)nc2c1)c1ccccc1	?	-	?	?	?	-
CCOC(=O)N1CCN(C(=O)CSc2nc3nc(C)cc(C)n3n2)CC1	-	-	-	-	-	-
SMILES	IL1B secr inh	DT40 TDP1 CPT	HT1080-NT tox	HT1080 IDH1KD tx	ELG1 DNA repair	DT40 TDP1 no CPT
O=C(CSc1nc2nc(-c3cccs3)cc(C(F)(F)F)c2c(=O)[nH]1)C(F)(F)F	-	13µM	?	?	?	?
Cc1cc(N/N=C/c2ccc(N(C)C)cc2)nc(NCc2ccccc2)n1	-60.7	7.31µM	-	-	?	5.8µM
N#C/C(=C\c1cccs1)C(=O)N1CCOCC1	-	-	-	-	-	-
Cc1ccc(NC(=O)c2ccc(S(=O)(=O)N3CCC(C)CC3)cc2)nc1	-	?	?	-	-	?
COc1cc2c(cc1NC(=O)C(C)Oc1ccc(Cl)cc1Cl)oc1ccccc12 (stereo not given)	.	-	.	.	.	-
Cc1ccc(-c2csc(=Nc3ccccc3)n2Cc2ccc3c(c2)OCO3)cc1C	.	?	.	.	.	6.51µM
CCn1c2c(c(=O)n3ncc(C(=O)Nc4cc(Cl)ccc4C)c13)CN(Cc1ccc(OC)cc1)CC2	.	?	.	.	.	21µM
COc1ccc(-c2c(-c3ccccc3)n(C)c3ccccc23)cc1	-	-	-	-	-	-
COc1cc(OC)c2c(-c3ccccc3)cc(=O)oc2c1C(CCN1CCN(c2ccccc2)CC1)c1ccc(N(C)C)cc1 (stereo not given)	-	15µM	-	-	-	23µM
C(=C\c1ccccc1)/CN1CCN(C(CCc2ccccc2)c2nnnn2C2CCCCC2)CC1 (stereo not given)	-	?	?	?	.	?
CCCn1c(SCC(=O)Nc2nc3c(s2)CCCC3)nc2c1c(=O)n(C)c(=O)n2C	-	12µM	-	-	?	15µM
Cc1ccc(C)c(CN2C(=O)c3ccccc3Sc3ccc(C(=O)NCc4ccc5c(c4)OCO5)cc32)c1	.	-	.	.	.	-
CCCN(CC(=O)Nc1ccccc1C)C(=O)c1ccc(-c2ccccc2)cc1	?	-	-	-	-	?
CC(=O)c1c(C)[nH]c(C(=O)COC(=O)c2ccc(C)s2)c1C	-	-	-	-	?	?
CCOP(=O)(OCC)c1nc(/C=C/c2ccccc2)oc1NCc1ccccc1	-74.9	?	-	-	-	?
CC1=C(C(=O)N(C)C)CC(CC(=O)NCCCN(C)C)C(=O)N1Cc1ccccc1 (stereo not given)	-	-	-	-	.	-
CC(C)(C)c1cc(C(=O)NNc2cc(C(F)(F)F)ccc2Cl)n(Cc2ccccc2)n1	-80	?	?	?	?	21µM
CCOP(=O)(OCC)c1nc(-c2cccc3ccccc23)oc1NCc1ccc(OC)cc1	-75.0	?	?	?	?	?
CCCCC(NC(C)=O)c1nc2ccccc2n1CCCC (stereo not given)	-	4.1µM	-	-	-	2.1µM
CC1=C(C(=O)N2CCOCC2)CC(CC(=O)NCCN2CCOCC2)C(=O)N1Cc1ccc(F)cc1 (stereo not given)	-	-	-	-	.	?
O=C(CCC(=O)c1cccs1)OCC(=O)c1ccccc1F	-	-	-	-	-	-
Cc1cccc(NS(=O)(=O)c2ccc(NC(=O)CN(c3cc([N+](=O)[O-])ccc3C)S(C)(=O)=O)cc2)c1	?	16.4µM	?	?	-	?
COc1ccc(S(=O)(=O)N2CCCCC2c2cc(C(=O)Nc3ccc(F)c(Cl)c3)no2)cc1 (stereo not given)	-	16.4µM	?	?	.	16.4µM
CN(Cc1ccccc1Cl)C(=O)C1CC(=O)N(c2ccc3c(c2)OCCO3)C1 (stereo not given)	-	?	-	-	-	-
Cc1[nH]c2ccccc2c1C1(O)C(=O)N(Cc2ccccc2Cl)c2ccccc21 (stereo not given)	.	5.8µM	.	.	.	5.17µM
